Screens (PubChem BioAssay)
An excerpt weighted towards active compounds, which were near 6.9% of everything screened.
MCF10A rereplic: A quantitative high throughput screen for small molecules that induce DNA re-replication in MCF 10a normal breast cells. MCF 10A DNA re-replication, Hoechst nuclear intensity, 48 h. Potency, µM (highest dose often 46.1 µM), for inactives: at the highest dose activity, positive = re-replication, hits mostly activators. hit rate 2.9% among 350,000. AID 624296, 2012; further: potency means the concentration at half of the fitted maximal effect; % of control where 0% means no effect; nearly all actives have a fitted effect of over 50% in size
Giardia kill: Small Molecules that selectively kill Giardia lamblia: qHTS. AID 540267, 2011. hit rate 0.15% among 340,000. activity change, % at 7.66 µM, hits read low. Giardia lamblia trophozoite viability; in the data active means activity change below about -80%; inconclusive means between about -30% and that limit;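 further: parasites exposed to compound for two days anaerobically before the ATP read; on the % scale 0 is the no-effect control and ±100 the full control effect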
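Anaerobic 48 hrs incubation at 37 deg C of 100 trophozoites/well with test compounds; ATPLite 1-Step luminescence, 15-30 min RT, reports cellular ATP as viability.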
Vif-APOBEC3F blk: qHTS for Inhibitors of Vif-A3F Interactions: qHTS | HeLa A3F-eYFP + Vif (tagged APOBEC3F with the HIV-1 protein that degrades it), YFP fluorescence increase | Potency, µM (highest dose often 46.1 µM), for the others: top-dose activity, negative = active | hit rate 0.2% among 390,000 | AID 602313, 2012; further: potency means the concentration at half of the fitted maximal effect; % of control where 0% means no effect; nearly all actives have a fitted effect of over 65% in size
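HeLa cells stably expressing A3F-eYFP plus Vif, plated and incubated overnight at 37 deg C, then exposed to compounds overnight at 37 deg C. Blocked degradation read as raised yellow fluorescence (Ex 488/Em 500-530).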
IL1B secr inh: qHTS for Inhibitors of Inflammasome Signaling: IL-1-beta AlphaLISA Primary Screen. THP-1 LPS/ATP IL-1B secretion, AlphaLISA, 16 h; hits give low values. activity change, % at 57.5 µM. hit rate 4.7% among 360,000. AID 743279, 2014; in the data active means activity change below about -50%; inconclusive means mostly about -30% to -49%; further: on the % scale 0 is the no-effect control and ±100 the full control effect
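THP-1 cells pretreated 1 hr with compounds (up to 57.5 uM final), then stimulated with LPS (250 ng/mL final) plus ATP (1.25 mM final); secreted IL-1B measured by AlphaLISA after 16 hr, decreased signal indicating inhibition.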
SW480 rerep: A quantitative high throughput screen for small molecules that induce DNA re-replication in SW480 colon adenocarcinoma cells. Potency, µM (titrated, usually from 46.1 µM), without a hit: at the highest dose re-replication activation, hits mostly activators. hit rate 1.8% among 340,000. SW480 DNA re-replication, Hoechst DNA content imaging, 48 h; further: potency means the concentration at half of the fitted maximal effect; % of control where 0% means no effect; nearly all actives have a fitted effect of over 55% in size
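Treated cells incubate 48 hr (37 C, 5% CO2), are stained 40 min with Hoechst, and nuclear fluorescence is enumerated; a rise in nuclei with high DNA signal marks re-replication.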
Vif-APOBEC3G blk: qHTS for Inhibitors of Vif-A3G Interactions: qHTS; HeLa A3G-eYFP + Vif (tagged APOBEC3G with the HIV-1 protein that degrades it), YFP fluorescence, overnight; Potency, µM (doses to about 46.1 µM), inactives show at the top dose activity, negative = active, usual class: inhibitors; hit rate 0.076% among 410,000; further: potency means the concentration at half of the fitted maximal effect; on the % scale 0 is the no-effect control and ±100 the full control effect; nearly all actives have a fitted effect of over 60% in size
Target sequence (Q9HC16 whole entry, looked up): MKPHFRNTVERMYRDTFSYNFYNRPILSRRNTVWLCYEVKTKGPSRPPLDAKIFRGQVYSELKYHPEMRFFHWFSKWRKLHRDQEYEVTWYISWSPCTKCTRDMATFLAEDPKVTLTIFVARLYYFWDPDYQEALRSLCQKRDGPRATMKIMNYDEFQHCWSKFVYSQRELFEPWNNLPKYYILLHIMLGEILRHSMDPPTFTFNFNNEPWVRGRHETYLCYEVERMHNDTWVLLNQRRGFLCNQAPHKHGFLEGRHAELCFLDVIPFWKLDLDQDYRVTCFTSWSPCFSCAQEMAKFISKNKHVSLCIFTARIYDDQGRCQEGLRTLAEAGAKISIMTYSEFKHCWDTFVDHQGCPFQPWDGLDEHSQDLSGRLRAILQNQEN
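HeLa cells stably expressing Vif and C-terminally eYFP-tagged A3G, seeded overnight at 37 deg C, then exposed to compound by pintool overnight at 37 deg C. Rise in yellow fluorescence (Ex 488/Em 500-530, Acumen) marks blocked Vif-driven A3G degradation.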
The depositor's hits bear a star; ? = inconclusive; nt = not tested or not shown; [ ] = another dose, or the depositor's remark. Unless noted, the call rests on the fitted dose curve; in most records, active means well fitted curve in the direction sought with a large enough effect; inconclusive means small, poorly fitted or top-dose-only effect, or another doubt; inactive means no such curve, though single readings can be large; an effect the other way counts as inactive or inconclusive.

SMILES | MCF10A rereplic | Giardia kill | Vif-APOBEC3F blk | IL1B secr inh | SW480 rerep | Vif-APOBEC3G blk
COc1ccc(C(c2nnnn2-c2c(C)cccc2C)N2CCC(n3c(=O)[nH]c4ccccc43)CC2)cc1 (configuration not stated) | nt | nt | nt | -91.6* | nt | -4.5%
NCCNc1ccc([N+](=O)[O-])c2cccnc12 | 0.651µM* | -15.4 | 0.7% | -28.3 | 24.2% | -0.2%
Cc1cccc(-n2c(/C=C/c3cn(C)c4ccccc34)nc3ccccc3c2=O)c1 | nt | nt | -0.9% | nt | nt | 2.1%
CCSc1nc2n(n1)C(c1ccc(Cl)cc1Cl)C(C(=O)Nc1ccccc1C)=C(C)N2 (configuration not stated) | nt | nt | ? | nt | nt | -1.2%
C=C1C=C(C(F)F)n2ncc(C(=O)NCc3ccccc3F)c2N1 | nt | nt | nt | nt | nt | -0.4%
COC(=O)[C@@H]1[C@@H](C(=O)OC)C2(c3ccccc3-c3ccccc32)N(c2ccc(Cl)cc2)N1C#N | 7.08µM* | -17.9 | -1.5% | -99.2* | 9.2µM* | -27.8%
NCC[C@H](O)C(=O)N[C@H]1C[C@@H](N)[C@@H](O[C@H]2O[C@@H](CN)[C@@H](O)[C@@H](O)[C@@H]2N)[C@@H](O[C@H]2O[C@@H](CO)[C@@H](O)[C@@H]2O)[C@@H]1O | 1.1%[20.6 µM] | nt | nt | nt | 0.1%[20.6 µM] | nt
O=C(CSC1c2ccccc2-c2ccccc21)N/N=C/c1ccccc1O | 2.06µM* | -2.1 | -7.4% | 49.7 | ? | -21.9%
COc1cc(CN2CC3CC(C2)c2cccc(=O)n2C3)cc(OC)c1OC (configuration not stated) | 25.9µM* | -7.9 | -7.3% | -14.4 | 1.0% | 0.3%
CCC(=O)O[C@H]1CC[C@H]2[C@@H]3CCC4=CC(=O)CC[C@]4(C)[C@H]3CC[C@]12C | ? | -9.4 | -7.6% | -71.6* | -80.8% | -4.3%
COc1ccc(C(c2nnnn2-c2c(C)cccc2C)N2CCC3(CC2)C(=O)NCN3c2ccccc2)cc1 (configuration not stated) | nt | nt | nt | -64.5* | nt | -5.6%
COc1cccc(NP(=O)(Oc2ccccc2)Oc2ccccc2)c1 | 3.26µM* | 1.8 | -11.6% | ? | 16.4µM* | ?
CN(C)/C=c1\sc2c(C#N)cc(C(=O)c3ccc(Br)cc3)n2c1=O | ? | 24.2 | -1.2% | 2.3 | 0.3% | 0.2%
Cc1cccc2sc(NC(=O)c3cccn(Cc4ccccc4)c3=O)nc12 | nt | nt | ? | nt | nt | -19.9%
CCOc1ccc2nc(N(CCN(CC)CC)C(=O)c3ccc([N+](=O)[O-])cc3)sc2c1 | ? | -0.9 | 4.9% | -15.3 | ? | -1.0%
Nc1cnn(-c2ccccc2)c(=O)c1Cl | 2.0% | -3.8 | 7.8% | 26.2 | -2.2% | -4.6%
Cc1cccc(C)c1-n1nnnc1C(c1ccccc1OC(F)(F)F)N1CCC(n2c(=O)[nH]c3ccccc32)CC1 (configuration not stated) | nt | nt | nt | -81.4* | nt | -11.1%
COc1ccc(C2/C=C\CN(C(=O)Oc3ccc(C(F)(F)F)cc3)CC(=O)N2Cc2ccc(F)cc2)cc1 (configuration not stated) | ? | 13.9 | 7.6% | 52.9 | 22.3% | 3.5%
COc1cccc(C(c2nnnn2-c2ccc3c(c2)OCCO3)N2CCC(n3c(=O)[nH]c4ccccc43)CC2)c1OC (configuration not stated) | nt | nt | nt | 32.3 | nt | -6.9%
OCC(O)[C@H]1O[C@@H]2O[C@H](C(Cl)(Cl)Cl)O[C@@H]2[C@H]1O (some centres not stated) | -5.1% | nt | nt | nt | -0.1% | nt
O=c1[nH]c2ccccc2n1C1CCN(C(CCc2ccccc2)c2nnnn2C2CCCC2)CC1 (configuration not stated) | nt | nt | nt | -55.2* | nt | -15.7%
COC1CC(O[C@H]2/C(C)=C/CC3CC(C[C@]4(CCC(C)C(C5CCCCC5)O4)O3)OC(=O)[C@H]3C=C(C)/C(=N/O)C4OC/C(=C\C=C\[C@@H]2C)[C@@]43O)OC(C)C1O (some centres not stated) | ? | nt | nt | nt | 8.4% | nt
CCCCn1c(C)c(C(=O)OCC)c2c(CN3CCCC3)c(O)ccc21 | 20.7% | 38.4 | -3.2% | -78.6* | ? | -0.2%
CCOc1ccccc1N1C(=O)NC(=O)/C(=C/c2ccc3c4c(cccc24)CC3)C1=O | 10.7% | -17.7 | -6.4% | -89.4* | -5.4% | -14.7%
COc1ccc(CN2CCCC(C(=O)c3ccc(Cl)cc3)C2)c(OC)c1 (configuration not stated) | 5.5% | -1.3 | -0.6% | -67.9* | 0.6% | 0.7%
SMILES | MCF10A rereplic | Giardia kill | Vif-APOBEC3F blk | IL1B secr inh | SW480 rerep | Vif-APOBEC3G blk
CN1[C@@H]2CC(OC(=O)[C@@H](CO)c3ccccc3)C[C@@H]1[C@H]1O[C@H]12 (some centres not stated) | 9.7% | nt | nt | nt | -4.4% | nt
O=C1NC2C(=CC(O)C(O)C2O)c2cc3c(c(O)c21)OCO3 (configuration not stated) | ? | ? | -9.1% | -116.7* | ? | -11.1%
CCC/C=C/C=C/C(=O)OC1/C(=C/C(=O)OC)CC2CC(C(C)O)OC(=O)CC(O)CC3CC(OC(C)=O)C(C)(C)C(O)(CC4C/C(=C/C(=O)OC)CC(/C=C\C(C)(C)C1(O)O2)O4)O3 (configuration not stated) | 16.2% | nt | nt | nt | ? | nt
CCOC(=O)[C@]12Cc3cc(OC)ccc3[C@H]1N(C(C)C)C(=O)c1cc(OC)ccc12 | nt | nt | nt | -116.6* | nt | nt
CCCCn1c(=O)c(C(=O)NCCc2ccccc2)c(O)c2ccccc21 | 18.4µM* | 4.3 | -10.3% | 35.1 | -38.7% | 3.1%
CCCCn1c(C)c(C(=O)OCC)c2c(CN3CCOCC3)c(O)ccc21 | -9.0% | 7.6 | -2.0% | -60.4* | 3.5% | 1.7%
O=c1oc2cccnc2n1CCS(=O)(=O)c1ccc(F)cc1 | 20.6µM* | -10.5 | -7.1% | -66.2* | ? | -9.5%
CCOC(=O)CN1C(=O)N[C@@H](c2cccc(C(F)(F)F)c2)C(C(C)=O)=C1C | ? | 9.5 | -5.9% | 19.3 | -9.3% | 2.1%
CC(C)(C)c1ccc(C(=O)NC(=S)Nn2cnnc2)cc1 | ? | 4.8 | -6.4% | 11.4 | 0.8% | -0.2%
CC(NC1CCCCC1)C(O)C12CC3CC(CC(C3)C1)C2 (configuration not stated) | -6.4% | -9.8 | -9.2% | -54.7* | 2.8% | 0.5%
CC1=C(O)C(=O)C=C2C1=CC=C1C2(C)CCC2(C)C3CC(C)(C(=O)O)CCC3(C)CCC12C (configuration not stated) | ? | ? | 8.4% | -57.0* | ? | 0.2%
Cc1cccc(CCNCc2cc3cccc(C)c3[nH]c2=O)c1 | -13.2% | 7.2 | 17.1% | -28.5 | -0.1% | -0.1%
CCOC(=O)[C@]12Cc3cc(C)ccc3[C@H]1N(C)C(=O)c1cc(OC)ccc12 | nt | nt | nt | -116.2* | nt | nt
CC(C)c1ccc2c(c1)C(N1CCNCC1)Cc1ccc(F)cc1S2 (configuration not stated) | ? | -10.9 | -2.9% | -97.3* | ? | -21.4%
CC(C)CC(CN)CC(=O)O (configuration not stated) | 4.7% | nt | nt | nt | 3.2% | nt
CCC(C)C1O[C@]2(C=CC1C)CC1CC(C/C=C(\C)[C@H](OC3CC(OC)C(O[C@H]4CC(OC)[C@@H](O)C(C)O4)C(C)O3)[C@@H](C)/C=C/C=C3\COC4C(O)C(C)=C[C@H](C(=O)O1)[C@@]34O)O2 (some centres not stated) | ? | nt | nt | nt | 5.7% | nt
O=C1NC2C(=CC(O)C(O)C2O)c2cc3c(cc21)OCO3 (configuration not stated) | ? | -4.6 | 4.4% | -101.2* | 22.6% | -5.6%
O=C(CCC1CCCN(Cc2cccc3c2OCO3)C1)NCc1ccc(F)c(F)c1 (configuration not stated) | -13.3% | 2.1 | 3.7% | -16.4 | -76.2% | 0.9%
